# Measured values: PubChem BioAssay (NCATS)
# Unmarked numbers belong to inactive results. Results filed as inconclusive are left out. The source made the active and inactive calls. Unless noted, calls follow the shape of the dose curve; as a rule, active = well fitted curve in either direction with a large enough effect (not every such curve was filed as active); inconclusive = small, poorly fitted or top-dose-only effect, or another doubt; inactive = flat fitted curve, though single readings scatter.
# Key:
# [1] = target: Lysosomal acid glucosylceramidase (Homo sapiens) (UniProt P04062); assay: Glucocerebrosidase-p2 (AID 348; in the data active = potency below about 10 µM; also: potency is read from the fitted curve at half-maximal effect); details: purified GBA, blue fluorogenic substrate, 40 min
# Method in brief: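 Normal human glucocerebrosidase (0.2 nM) with blue fluorogenic substrate (80 uM final) in citrate/phosphate pH 5.9 with 10mM sodium taurocholate, 0.01% tween-20; 40 min RT, NaOH/glycine stop; fluorescence Ex 365/Em 440; AC50 from a titration from 0.6 nM upwards.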
# [2] = AP1 Signaling Pathway (AID 357); details: ME-180 AP-1-bla reporter, EGF-induced, beta-lactamase ratio, 5 h; at 7.69 µM (top of the series) unless noted; also: % is scaled to controls: 0 for no effect and ±100 for the full control effect
# Method in brief: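 AP-1-bla ME-180 cells with beta-lactamase reporter under AP-1 response element, stimulated with EC50 EGF; compounds titrated, 5 hours at 37 degrees Celsius. CCF4 read at 460/530 nm ratio; positive and negative modulators judged by AC50.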
# [3] = target: Cytochrome P450 1A2 (Homo sapiens) (UniProt P05177); assay: p450-cyp1a2 (AID 410; calls by dose curve; also: potency is read from the fitted curve at half-maximal effect;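 as to activity change, negative = inhibition: -100% = full effect of reference inhibitor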); details: recombinant CYP1A2, luciferin-ME demethylation, luminescence; series mostly up to 11.4 µM
# Method in brief: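 O-Demethylation of luciferin 6' methyl ether by human CYP1A2 is monitored as luciferase luminescence. Substrate sits at Km (100uM); enzyme is 20nM. Values are scaled to 57 uM furafylline as maximal inhibition.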
# [4] = NFAT Signaling Pathway (AID 444); details: Jurkat NFAT-bla M1, carbachol, beta-lactamase ratio, 5 h; at 7.69 µM (top of the series) unless noted;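 also: carbachol stimulus at about its EC50 of 1 µM final; % is scaled to controls: 0 for no effect and ±100 for the full control effect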
# Method in brief: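 Read-out: CCF4 FRET ratio (460 nm/530 nm) after 1 h RT dye loading, used for %activity and AC50 from titration series. Cells: Jurkat NFAT-β-lactamase/M1 line, treated with compound plus 1 uM carbachol for 5 h, 37 °C.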
# [5] = Stat Signaling Pathway (AID 446); details: ME-180 (cervical carcinoma) SIE beta-lactamase reporter, IL-6 stimulated, 5 h; at 7.69 µM (top of the series) unless noted;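 also: ME-180 cervical cancer cells given 40 pM IL-6 alongside compound; SIE-controlled beta-lactamase reporter measured as 460/530 nm FRET emission ratio; % is scaled to controls: 0 for no effect and ±100 for the full control effect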
# Method in brief: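 FRET read-out (405 nm excitation, 460/530 nm emission) of a beta-lactamase reporter under a STAT-inducible element in ME-180 cervical carcinoma cells. Cells with compound receive 40 pM IL-6 for 5 h. Values are normalised to AC90 stimulation and AC90 JAK-inhibitor controls.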
# [6] = target: Glucocorticoid receptor (Homo sapiens) (UniProt P04150); assay: GR-GFP Redistribution (AID 450;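 active = compounds whose dose series gives a full or clear partial fitted curve of increased nuclear translocation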; also: potency is read from the fitted curve at half-maximal effect); details: U2OS GR-GFP nuclear translocation, laser cytometry, 2 h
# [7] = target: Glucocorticoid receptor (Homo sapiens) (UniProt P04150); assay: GR-EFC Redistribution (AID 451; calls by dose curve; also: potency is read from the fitted curve at half-maximal effect); details: CHO-K1 GR-EFC translocation, beta-gal luminescence, 2 h
# Method in brief: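 Translocation of GR-ED fusion to nuclear EA restores b-gal, read by luminescence after 1 h room-temperature detection. Engineered CHO-K1 biosensor cells, 1,000/well, exposed 2 h at 37 C to titrations up to 46 uM final.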
# [8] = target: Mitogen-activated protein kinase 10 (Mus musculus) (UniProt Q61831); assay: JNK3 AlphaScreen Assay (AID 530); details: JNK3 lysate, c-Jun phosphorylation; series mostly up to 11.4 µM;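 also: kinase came from lysate of stimulated human HepG2 cells; signal reports phosphorylation of biotinylated GST-cJun 1-79 at Ser73 with 10 µM ATP; % is scaled to controls: 0 for no effect and ±100 for the full control effect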
# Method in brief: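 qHTS titrations with 15 min compound pre-incubation before adding ATP (10 uM final). Read-out: AlphaScreen of Ser73-phosphorylated biotin-GST-cJun using HepG2 lysate JNK3 activated by IL-1β and TNFα.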
# [9] = target: 3',5'-cyclic-AMP phosphodiesterase 4B (Homo sapiens) (UniProt Q07343); assay: qHTS Assay for Inhibitors of PDE-IV (AID 607; active = well fitted activation curve with a large enough effect in the main read-out, with a control signal flat, not every such curve was filed as active; also: % of control where 0% means no effect); details: HEK293 ACTOne CNG channel cells, membrane potential fluorescence; series mostly up to 22.9 µM
# Method in brief: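 Cell-based read-out of cAMP via a modified cyclic nucleotide-gated channel and membrane potential dye (535/590 nm) in HEK293 cells expressing PDE4 endogenously. Compounds tested up to 22.9 uM final; 100 uM RO 20-1724 reference.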
# [10] = target: Cytochrome P450 2C19 (Homo sapiens) (UniProt P33261); assay: qHTS Assay for Inhibitors and Substrates of Cytochrome P450 2C19 (AID 899; active = well fitted inhibition curve with a large enough effect; also: nearly all actives have a fitted effect of over 60% in size; also: potency is read from the fitted curve at half-maximal effect); details: recombinant CYP2C19, luciferin-H EGE luminescence; series mostly up to 11.4 µM
# Method in brief: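 Reactions contain 5nM enzyme, 10uM Luciferin-H EGE (KM) and 50mM KPO4; compound preincubates 10 min at 37C, NADPH regeneration starts turnover for 60 min. Luminescence after detection reagent gives activity.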
# [11] = target: Cytochrome P450 2D6 (Homo sapiens) (UniProt P10635); assay: qHTS Assay for Inhibitors and Substrates of Cytochrome P450 2D6 (AID 891; active = well fitted inhibition curve with a large enough effect; also: nearly all actives have a fitted effect of over 60% in size; also: potency is read from the fitted curve at half-maximal effect); details: recombinant CYP2D6, luciferin-ME EGE luminescence; series mostly up to 11.4 µM
# Method in brief: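 Luminescent read-out of luciferin formed by 5 nM human CYP2D6 demethylating 30 uM Luciferin-ME EGE (Km level) over 60 min at room temperature after NADPH regeneration addition. Data normalized to full inhibition by 1.43 uM quinidine.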
# Chain of Lysosomal acid glucosylceramidase (Homo sapiens) (P04062 whole entry, looked up): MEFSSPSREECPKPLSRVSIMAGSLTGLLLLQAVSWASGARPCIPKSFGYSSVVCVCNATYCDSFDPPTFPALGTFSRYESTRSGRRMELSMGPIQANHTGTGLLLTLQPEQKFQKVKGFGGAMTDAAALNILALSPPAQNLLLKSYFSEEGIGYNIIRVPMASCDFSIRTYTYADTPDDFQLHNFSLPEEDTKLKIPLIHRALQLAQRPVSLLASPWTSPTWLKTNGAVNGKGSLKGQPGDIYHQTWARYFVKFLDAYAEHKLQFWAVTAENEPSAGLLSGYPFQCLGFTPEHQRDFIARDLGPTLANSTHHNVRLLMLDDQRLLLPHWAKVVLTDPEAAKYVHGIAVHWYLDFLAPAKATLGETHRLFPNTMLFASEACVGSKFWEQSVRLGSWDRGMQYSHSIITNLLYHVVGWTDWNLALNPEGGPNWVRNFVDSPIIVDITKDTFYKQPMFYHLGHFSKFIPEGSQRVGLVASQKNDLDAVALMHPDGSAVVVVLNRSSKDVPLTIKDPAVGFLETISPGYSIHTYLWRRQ
# Chain of Glucocorticoid receptor (Homo sapiens) (P04150 whole entry, looked up, the tested form may be a part): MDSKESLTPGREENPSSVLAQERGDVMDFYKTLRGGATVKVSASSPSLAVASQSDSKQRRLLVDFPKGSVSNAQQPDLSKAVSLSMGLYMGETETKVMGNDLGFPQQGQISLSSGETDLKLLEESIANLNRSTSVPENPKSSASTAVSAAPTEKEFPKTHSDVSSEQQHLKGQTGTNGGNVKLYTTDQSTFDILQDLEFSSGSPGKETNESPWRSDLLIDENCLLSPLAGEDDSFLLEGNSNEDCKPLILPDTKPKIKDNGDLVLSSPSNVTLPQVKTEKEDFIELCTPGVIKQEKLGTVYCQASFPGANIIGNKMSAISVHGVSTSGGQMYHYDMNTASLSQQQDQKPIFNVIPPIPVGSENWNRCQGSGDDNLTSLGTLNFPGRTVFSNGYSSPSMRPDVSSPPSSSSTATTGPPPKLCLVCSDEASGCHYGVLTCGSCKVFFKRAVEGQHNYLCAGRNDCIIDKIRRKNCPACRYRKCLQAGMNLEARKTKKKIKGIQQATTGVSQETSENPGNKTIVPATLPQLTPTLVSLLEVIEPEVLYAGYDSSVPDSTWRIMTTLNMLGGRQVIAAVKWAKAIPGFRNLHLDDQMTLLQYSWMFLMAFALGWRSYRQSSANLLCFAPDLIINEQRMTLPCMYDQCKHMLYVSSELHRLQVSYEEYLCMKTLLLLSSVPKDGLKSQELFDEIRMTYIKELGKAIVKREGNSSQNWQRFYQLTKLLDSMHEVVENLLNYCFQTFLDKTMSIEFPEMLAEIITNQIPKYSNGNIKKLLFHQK
# Chain of Cytochrome P450 2C19 (Homo sapiens) (P33261 whole entry, looked up): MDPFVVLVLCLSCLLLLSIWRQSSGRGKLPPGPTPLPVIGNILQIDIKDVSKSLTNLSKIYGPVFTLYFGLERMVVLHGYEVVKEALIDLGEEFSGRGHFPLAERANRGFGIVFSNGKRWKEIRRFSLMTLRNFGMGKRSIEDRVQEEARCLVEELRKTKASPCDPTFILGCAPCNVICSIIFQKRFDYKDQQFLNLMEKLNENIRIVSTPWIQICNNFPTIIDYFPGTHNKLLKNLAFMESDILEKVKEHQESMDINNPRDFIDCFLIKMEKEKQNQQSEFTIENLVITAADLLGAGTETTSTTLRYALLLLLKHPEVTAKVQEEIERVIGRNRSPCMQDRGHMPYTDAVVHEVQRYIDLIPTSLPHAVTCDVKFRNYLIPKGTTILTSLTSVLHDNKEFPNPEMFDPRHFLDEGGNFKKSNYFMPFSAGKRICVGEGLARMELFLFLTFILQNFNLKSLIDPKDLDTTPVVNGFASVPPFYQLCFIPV
# Chain of Cytochrome P450 1A2 (Homo sapiens) (P05177 whole entry, looked up): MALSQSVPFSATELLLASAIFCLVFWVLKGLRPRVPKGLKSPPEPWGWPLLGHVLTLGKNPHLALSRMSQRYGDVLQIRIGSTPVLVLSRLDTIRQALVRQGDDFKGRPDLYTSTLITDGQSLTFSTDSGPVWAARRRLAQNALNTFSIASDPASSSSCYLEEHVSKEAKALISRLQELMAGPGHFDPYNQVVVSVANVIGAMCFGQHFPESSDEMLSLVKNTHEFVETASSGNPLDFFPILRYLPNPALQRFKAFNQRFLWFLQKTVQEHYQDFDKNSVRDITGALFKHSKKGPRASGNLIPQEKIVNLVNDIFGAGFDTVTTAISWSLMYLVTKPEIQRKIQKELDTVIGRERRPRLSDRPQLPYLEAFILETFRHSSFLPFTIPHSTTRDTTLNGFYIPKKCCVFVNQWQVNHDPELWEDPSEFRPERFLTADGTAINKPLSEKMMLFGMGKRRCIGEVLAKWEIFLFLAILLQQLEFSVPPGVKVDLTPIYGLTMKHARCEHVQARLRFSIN
# Chain of 3',5'-cyclic-AMP phosphodiesterase 4B (Homo sapiens) (Q07343 whole entry, looked up): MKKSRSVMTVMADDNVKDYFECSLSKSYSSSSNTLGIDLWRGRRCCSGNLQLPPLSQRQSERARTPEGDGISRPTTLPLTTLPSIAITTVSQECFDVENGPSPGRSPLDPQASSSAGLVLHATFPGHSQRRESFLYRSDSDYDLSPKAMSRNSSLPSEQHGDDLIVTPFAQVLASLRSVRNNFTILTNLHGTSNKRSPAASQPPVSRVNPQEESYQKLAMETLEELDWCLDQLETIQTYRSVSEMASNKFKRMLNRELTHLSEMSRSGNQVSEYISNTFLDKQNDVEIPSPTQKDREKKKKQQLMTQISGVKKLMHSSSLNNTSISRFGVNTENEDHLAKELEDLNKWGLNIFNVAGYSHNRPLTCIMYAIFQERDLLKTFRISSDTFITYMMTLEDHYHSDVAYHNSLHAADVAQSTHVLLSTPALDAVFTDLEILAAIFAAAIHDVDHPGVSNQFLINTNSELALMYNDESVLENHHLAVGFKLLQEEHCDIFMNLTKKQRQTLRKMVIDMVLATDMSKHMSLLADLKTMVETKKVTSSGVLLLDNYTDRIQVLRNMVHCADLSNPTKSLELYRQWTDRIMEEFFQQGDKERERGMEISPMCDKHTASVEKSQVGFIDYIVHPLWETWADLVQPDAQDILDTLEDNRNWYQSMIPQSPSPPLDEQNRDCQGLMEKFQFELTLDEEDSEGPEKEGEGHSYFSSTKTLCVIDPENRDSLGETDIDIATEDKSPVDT
# Chain of Cytochrome P450 2D6 (Homo sapiens) (P10635 whole entry, looked up): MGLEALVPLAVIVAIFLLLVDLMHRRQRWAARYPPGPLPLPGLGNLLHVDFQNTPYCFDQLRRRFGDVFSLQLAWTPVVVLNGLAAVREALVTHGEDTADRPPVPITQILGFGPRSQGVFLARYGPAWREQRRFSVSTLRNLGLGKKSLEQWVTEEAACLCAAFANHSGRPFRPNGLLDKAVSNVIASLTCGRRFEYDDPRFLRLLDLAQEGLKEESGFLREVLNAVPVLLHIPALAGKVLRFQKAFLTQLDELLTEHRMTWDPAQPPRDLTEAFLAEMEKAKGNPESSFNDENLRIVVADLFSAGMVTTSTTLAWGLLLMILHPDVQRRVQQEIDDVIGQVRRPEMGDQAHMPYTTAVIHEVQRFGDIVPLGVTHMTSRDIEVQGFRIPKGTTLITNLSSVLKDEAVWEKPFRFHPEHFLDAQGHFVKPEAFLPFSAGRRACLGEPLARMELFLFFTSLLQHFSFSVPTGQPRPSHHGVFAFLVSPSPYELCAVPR
Structure (SMILES),Potency [1] [µM],"activity change, negative = inhibition [2] [%]",Potency [3],"activity change, negative = inhibition [4] [%]","activity, negative = inhibition [5] [%]",Potency [6] [µM],Potency [7] [µM],Potency [8],Potency [9],Potency [10],Potency [11]
Cc1ccc([C@@]2(C)CC/C(=N/N=C3\CC[C@](C)(c4ccc(C)c(C)c4)c4cc(C)c(C)cc43)c3cc(C)c(C)cc32)cc1C,> 11.4,5.94,inactive,7.12,4.03,> 46,> 9.22,inactive,inactive,inactive,
Cc1c(Cl)c(S(N)(=O)=O)cc(S(N)(=O)=O)c1NC(=O)c1ccc(Cl)cc1,> 11.4,-4.6,inactive,5.51,5.58,> 46,> 9.22,inactive,inactive,inactive,inactive
Cc1cc(C(C)(C)C)cc(CNC2CCCCC2)c1O,> 11.4,8.19,3.16 µM (active),22.7,10.5,> 46,> 9.22,inactive,inactive,0.02 µM (active),0.501 µM (active)
C=CC[C@@H](C(=O)O)c1ccccc1,> 11.4,2.31,inactive,9.16,8.67,> 46,> 9.22,inactive,inactive,inactive,
O=C(O)CSSCC(=O)O,> 11.4,5.08,inactive,15.8,17.7,> 46,> 9.22,inactive,inactive,inactive,inactive
